Compounds without any hit were thinned out: in the full panel of roughly 79,000, 15% have a hit. Calls of active or inactive are those of the source. Cut-off read from the data, not from the text of the source: active = growth inhibition above about 70%; inactive = the rest.
Experiments:
[1] = NCI Yeast Anticancer Drug Screen. Data for the rad52 strain (AID 147);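 note: 0% = growth of vehicle-treated control cultures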; conditions: S. cerevisiae rad52 mutant growth inhibition, active compounds read high
How it was run: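 Screen used a yeast mutant impaired in DNA repair. After compound exposure, growth was measured. Values reflect inhibition compared with vehicle-treated cells.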

[2] = NCI Yeast Anticancer Drug Screen. Data for the wt1 strain (AID 149);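 note: 0% = growth of vehicle-treated wt1 cultures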; conditions: S. cerevisiae wt1 strain (SPY 50644) growth inhibition, active compounds read high
How it was run: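 Vehicle-normalised growth inhibition; strain wt1; compound exposure.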

[3] = NCI Yeast Anticancer Drug Screen. Data for the rad50EPP+ strain (AID 151);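 note: 0% = growth of vehicle-treated control cultures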; conditions: S. cerevisiae rad50 mutant strain, active compounds read high
How it was run: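 Exposing the rad50EPP+ strain to each compound, growth was compared with vehicle-only cultures to give inhibition.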

[4] = NCI Yeast Anticancer Drug Screen. Data for the mgt1 strain (AID 153); conditions: S. cerevisiae mgt1 mutant growth inhibition, active compounds read high
How it was run: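 Genetically defined yeast (mgt1) treated with compound; inhibition of growth expressed against vehicle-treated controls.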

[5] = NCI Yeast Anticancer Drug Screen. Data for the rad50 strain (AID 155);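 note: 0% = growth of vehicle-only cultures of the same strain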; conditions: S. cerevisiae rad50 strain growth inhibition, active compounds read high
How it was run: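 A DNA repair-deficient yeast mutant serves as the test organism; compound-induced growth inhibition is calculated against vehicle-treated cells.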

[6] = NCI Yeast Anticancer Drug Screen. Data for the mec2-1 strain (AID 157); conditions: S. cerevisiae mec2-1 strain, active compounds read high
How it was run: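 Readout is yeast growth inhibition, normalised to vehicle-treated controls, in the mec2-1 strain exposed to compound.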

[7] = NCI Yeast Anticancer Drug Screen. Data for the rad14 strain (AID 159);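 note: 0% = growth of vehicle-treated control cultures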; conditions: S. cerevisiae rad14 strain growth inhibition, active compounds read high
How it was run: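 Vehicle-treated cultures served as the baseline for growth inhibition of a DNA repair-mutant yeast strain exposed to each compound.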

[8] = NCI Yeast Anticancer Drug Screen. Data for the sgs1 mgt1 strain (AID 161);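 note: 0% = growth of cultures given vehicle only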; conditions: S. cerevisiae sgs1 mgt1 strain, active compounds read high
How it was run: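 Percent growth inhibition was derived by comparing compound-exposed mutant yeast with vehicle-exposed cultures. The strain carries alterations in DNA damage repair.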

[9] = NCI Yeast Anticancer Drug Screen. Data for the CLN2oe strain (AID 163);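 note: 0% = growth of vehicle-only control cultures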; conditions: S. cerevisiae CLN2oe strain, active compounds read high
How it was run: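 Values reflect how much compound exposure reduced yeast growth, referenced to vehicle-exposed cells. Assay organism is a strain with a defined genetic change affecting cell-cycle control.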

[10] = NCI Yeast Anticancer Drug Screen. Data for the cln2 rad14 strain (AID 165);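 note: 0% = growth equal to vehicle treated cultures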; conditions: S. cerevisiae cln2 rad14 strain, active compounds read high
How it was run: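 Relative to vehicle controls, growth inhibition of compound-treated cln2 rad14 yeast was recorded.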

[11] = NCI Yeast Anticancer Drug Screen. Data for the bub3 strain (AID 167); conditions: S. cerevisiae bub3 mutant strain, active compounds read high
How it was run: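 Inhibition values come from growth of compound-treated mutant yeast normalised to vehicle-treated controls.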

[12] = NCI Yeast Anticancer Drug Screen. Data for the wt2 strain (AID 169);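 note: 0% = growth of vehicle-treated yeast cultures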; conditions: S. cerevisiae wt2 strain growth inhibition, active compounds read high
How it was run: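 Values express reduction in yeast growth under compound treatment, referenced to vehicle-treated cells.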

[13] = NCI Yeast Anticancer Drug Screen. Data for the mlh1 rad18 strain (AID 175); conditions: S. cerevisiae mlh1 rad18 strain growth inhibition, active compounds read high
How it was run: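 Test agents were incubated with a yeast strain of defined genotype (DNA damage repair defect). Inhibition of growth was derived by comparison with vehicle-exposed cultures.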

[14] = NCI Yeast Anticancer Drug Screen. Data for the rad18 strain (AID 177); conditions: S. cerevisiae rad18 mutant growth inhibition, active compounds read high
How it was run: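 A genetically defined yeast mutant impaired in DNA damage repair was treated with test compounds, then its growth was measured against cultures receiving vehicle alone.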

[15] = NCI Yeast Anticancer Drug Screen. Data for the mlh1 strain (AID 171);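 note: 0% = growth of vehicle-treated control cultures of the same strain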; conditions: S. cerevisiae mlh1 strain growth inhibition, active compounds read high
How it was run: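 Steps: expose the defined-mutant yeast strain to compound; expose a parallel culture to vehicle; measure growth; express compound effect as inhibition relative to the vehicle culture.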

[16] = NCI Yeast Anticancer Drug Screen. Data for the sgs1 strain (AID 173);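 note: 0% = growth of vehicle-only control cultures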; conditions: S. cerevisiae sgs1 mutant, active compounds read high
How it was run: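 Treat defined-mutant yeast with compound; measure growth; calculate inhibition relative to vehicle-treated cells.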

[17] = at 5.0 µM (retest, dose inferred, filed as 0.5)
[18] = at 50.0 µM (retest, dose inferred, filed as 5.0)

Measured: growth inhibition

Cc1cc[n+](C2=C(Nc3cccc(C(F)(F)F)c3)C(=O)c3ccccc3C2=O)cc1
active: [5]; [18] 80% | [5]; at 50.0 µM 86.8%
inactive: [1]; at 1.2 µM 5% | [1]; at 3.7 µM 5% | [1]; at 11.0 µM 7% | [1]; at 33.0 µM 21% | [1]; at 100.0 µM 55% | [2]; at 1.2 µM 0% | [2]; at 3.7 µM 2% | [2]; at 11.0 µM 4% | [2]; at 33.0 µM 7% | [2]; at 100.0 µM 12% | [3]; at 1.2 µM 7% | [3]; at 3.7 µM 9% | [3]; at 11.0 µM 12% | [3]; at 33.0 µM 29% | [3]; at 100.0 µM 30% | [4]; at 1.2 µM -1% | [4]; at 3.7 µM 0% | [4]; at 11.0 µM 1% | [4]; at 33.0 µM 10% | [4]; at 100.0 µM 12% | [5]; at 1.2 µM 2% | [5]; at 3.7 µM 3% | [5]; [17] 10% | [5]; at 11.0 µM 8% | [5]; at 33.0 µM 34% | [5]; at 100.0 µM 59% | [6]; at 1.2 µM 1% | [6]; at 3.7 µM 4% | [6]; [17] 8% | [6]; at 11.0 µM -17% | [6]; at 33.0 µM -14% | [6]; [18] 36% | [6]; at 50.0 µM 68.2% | [6]; at 100.0 µM 10% | [7]; at 1.2 µM 0% | [7]; at 3.7 µM -8% | [7]; at 11.0 µM -5% | [7]; at 33.0 µM 0% | [7]; at 100.0 µM 14% | [8]; [17] 6% | [8]; [18] 39% | [8]; at 50.0 µM 62% | [9]; at 1.2 µM 3% | [9]; at 3.7 µM 4% | [9]; at 11.0 µM 6% | [9]; at 33.0 µM -3% | [9]; at 100.0 µM -4% | [10]; [17] 6% | [10]; [18] -4% | [10]; at 50.0 µM 46.4% | [11]; at 1.2 µM 4% | [11]; at 3.7 µM 5% | [11]; [17] 1% | [11]; at 11.0 µM 9% | [11]; at 33.0 µM 13% | [11]; [18] 49% | [11]; at 50.0 µM 46.8% | [11]; at 100.0 µM 44% | [12]; at 1.2 µM 1% | [12]; at 3.7 µM 1% | [12]; at 11.0 µM 3% | [12]; at 33.0 µM 8% | [12]; at 100.0 µM 12% | [13]; [17] 3% | [13]; [18] 3% | [13]; at 50.0 µM 61.9% | [14]; at 1.2 µM 2% | [14]; at 3.7 µM -1% | [14]; at 11.0 µM 3% | [14]; at 33.0 µM 2% | [14]; at 100.0 µM 5%

O=C(O)C1C2CCC(C2)C1c1ccccc1 (stereo unspecified)
inactive: [1]; at 1.2 µM -1% | [1]; at 3.7 µM -3% | [1]; at 11.0 µM -6% | [1]; at 33.0 µM -3% | [1]; at 100.0 µM 20% | [2]; at 1.2 µM -1% | [2]; at 3.7 µM -2% | [2]; at 11.0 µM -4% | [2]; at 33.0 µM -1% | [2]; at 100.0 µM 26% | [3]; at 1.2 µM -1% | [3]; at 3.7 µM -2% | [3]; at 11.0 µM -2% | [3]; at 33.0 µM -2% | [3]; at 100.0 µM -3% | [4]; at 1.2 µM -1% | [4]; at 3.7 µM -1% | [4]; at 11.0 µM -4% | [4]; at 33.0 µM -5% | [4]; at 100.0 µM 31% | [5]; at 1.2 µM -10% | [5]; at 3.7 µM -51% | [5]; [17] -2% | [5]; at 11.0 µM 2% | [5]; at 33.0 µM -3% | [5]; [18] 10% | [5]; at 50.0 µM 19.4% | [5]; at 100.0 µM 34% | [6]; at 1.2 µM -1% | [6]; at 3.7 µM -4% | [6]; [17] -8% | [6]; at 11.0 µM -7% | [6]; at 33.0 µM -1% | [6]; [18] 8% | [6]; at 50.0 µM 14.4% | [6]; at 100.0 µM 31% | [7]; at 1.2 µM 0% | [7]; at 3.7 µM 0% | [7]; at 11.0 µM -5% | [7]; at 33.0 µM -8% | [7]; at 100.0 µM 13% | [8]; [17] -2% | [8]; [18] 8% | [8]; at 50.0 µM 10.2% | [9]; at 1.2 µM -7% | [9]; at 3.7 µM -10% | [9]; at 11.0 µM -6% | [9]; at 33.0 µM -1% | [9]; at 100.0 µM 18% | [10]; [17] -6% | [10]; [18] 8% | [10]; at 50.0 µM 11% | [11]; at 1.2 µM -1% | [11]; at 3.7 µM 11% | [11]; [17] 29% | [11]; at 11.0 µM 36% | [12]; at 1.2 µM -1% | [12]; at 3.7 µM 7% | [12]; at 11.0 µM -3% | [12]; at 33.0 µM 0% | [12]; at 100.0 µM 37% | [15]; at 1.2 µM -2% | [15]; at 3.7 µM -2% | [15]; at 11.0 µM -1% | [15]; at 33.0 µM -2% | [15]; at 100.0 µM 31% | [16]; at 1.2 µM -2% | [16]; at 3.7 µM 0% | [16]; at 11.0 µM 3% | [16]; at 33.0 µM 15% | [16]; at 100.0 µM 66% | [13]; [17] -1% | [13]; [18] 6% | [13]; at 50.0 µM 20.1% | [14]; at 1.2 µM 0% | [14]; at 3.7 µM -1% | [14]; at 11.0 µM -5% | [14]; at 33.0 µM 1% | [14]; at 100.0 µM 47%
active: [11]; at 33.0 µM 77% | [11]; [18] 90% | [11]; at 50.0 µM 95% | [11]; at 100.0 µM 94%

— PubChem BioAssay (NCI)
